Assay results taken from PubChem BioAssay (NCATS).
Records with an inconclusive call do not appear. Activity calls are given as the source filed them. Unless noted, the call rests on the fitted dose curve; in most records, active means well fitted curve in the direction sought with a large enough effect; inconclusive means small, poorly fitted or top-dose-only effect, or another doubt; inactive means no such curve, though single readings can be large; an effect the other way counts as inactive or inconclusive.

Key:
[1] = Quantitative High-Throughput drug screen in 47 multiple myeloma cell lines against the NCATS MIPE library collection: PE2_PLB cell viability assay (AID 1919869); further: nearly all actives have a fitted effect of over 35% in size; further: potency means the concentration at half of the fitted maximal effect
Procedure, shortened: (§1)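 ATP-based luminescence (CellTiter-Glo, 5 min RT incubation) quantified surviving cells following two days' treatment with MIPE 4.0 agents at 37 °C, 5% CO2.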

[2] = Quantitative High-Throughput drug screen in 47 multiple myeloma cell lines against the NCATS MIPE library collection: RPMI8226_ATCC cell viability assay (AID 1919871); further: nearly all actives have a fitted effect of over 30% in size; further: potency means the concentration at half of the fitted maximal effect
Procedure, shortened: as §1

[3] = Quantitative High-Throughput drug screen in 47 multiple myeloma cell lines against the NCATS MIPE library collection: OPM2_DSMZ cell viability assay (AID 1919872); further: nearly all actives have a fitted effect of over 30% in size; further: potency means the concentration at half of the fitted maximal effect
Procedure, shortened: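 Luminescent ATP measurement with CellTiter-Glo gives viability, scaled between DMSO-only wells (100%) and media-only wells (0%). Cells, 500 per well, faced library compounds for 48 hours at 37C.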

[4] = Quantitative High-Throughput drug screen in 47 multiple myeloma cell lines against the NCATS MIPE library collection: KMS28BM_JCRB cell viability assay (AID 1919874); further: nearly all actives have a fitted effect of over 35% in size; further: potency means the concentration at half of the fitted maximal effect
Procedure, shortened: as §1

[5] = qHTS drug screen for cell cycle checkpoint inhibitors in PARPi-resistant BRCA-mutant ovarian cancer cell lines. (AID 1963452; calls by dose curve); conditions: PEO1/OlaR viability, CellTiter-Glo luminescence, 96 h, stronger effect = lower value
Procedure, shortened: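 PEO1, PEO4 and PEO1/OlaR ovarian cancer cells, 600 per well, exposed 96 h at 37C to a dilution series. Viability read by CellTiter-Glo luminescence, normalized to DMSO and empty wells; activity summarized as Z-AUC.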

[6] = qHTS profiling for inhibitors of Plasmodium falciparum proliferation (AID 504749);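 further: 0% = DMSO vehicle and full inhibition = artemisinin control; nearly all actives have a fitted effect of over 60% in size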; conditions: P. falciparum in erythrocytes, SYBR Green DNA, 72 h
Procedure, shortened: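 In a 72 h erythrocytic culture (37 C, humidified, 5% CO2) at 2.5% hematocrit and 0.3% starting parasitemia, compounds were tested; SYBR Green I in detergent lysis buffer stained parasite DNA overnight.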

[7] = Quantitative High-Throughput drug screen in 47 multiple myeloma cell lines against the NCATS MIPE library collection: KMS11_JCRBsus cell viability assay (AID 1919873); further: nearly all actives have a fitted effect of over 50% in size; further: potency means the concentration at half of the fitted maximal effect
Procedure, shortened: as §1

[8] = Quantitative High-Throughput drug screen in 47 multiple myeloma cell lines against the NCATS MIPE library collection: PCM6_Riken cell viability assay (AID 1919870); further: nearly all actives have a fitted effect of over 30% in size; further: potency means the concentration at half of the fitted maximal effect
Procedure, shortened: as §1

[9] = qHTS for identification of novel therapeutic agents for treatment of microphthalmiaassociated transcription factor (MiT) renal cell carcinoma (RCC) (AID 1963991); conditions: CellTiter-Glo, 48 h, stronger effect = lower value;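 further: curves scaled with 100% = DMSO viability and 0% = empty wells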
Procedure, shortened: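 UOK109/UOK124/UOK145 (TFE3 fusions, three partners); 500 cells/well; MIPE v4.0, 1912 cpds, 11 conc.; 48 h, 37 C; CellTiter-Glo, 15 min RT; lum. Norm.: DMSO 100%, empty 0%.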

[10] = measured here: PEO1 parental Z-AUC

Structure (SMILES) | Potency [1] | Potency [2] | Potency [3] | Potency [4] | Z-AUC [5] | Z-AUC [5, 10] | Z-AUC ([5]; measured here: PEO4 Z-AUC) | activity, negative = inhibition ([6]; at 12.8 µM (top of the series), parasite line A) | activity, negative = inhibition ([6]; at 12.8 µM (top of the series), parasite line B) | Potency [7] | Potency [8] | z-score ([9]; TFE3-RCC UOK109 viability, measured here: UOK109 Z-AUC) | z-score ([9]; TFE3-RCC viability, measured here: UOK124 Z-AUC) | z-score ([9]; TFE3-RCC viability, measured here: UOK145 Z-AUC) | activity, negative = inhibition ([6]; at 28.7 µM (top of the series), parasite line A)
Cc1csc(NC(=O)c2sc3nc4c(c(C(F)(F)F)c3c2N)CCC4)n1 | inactive | 13.2 µM (active) | inactive | 26.4 µM (active) | 0.359 (inactive) | 0.125 | 0.375 |  |  |  |  |  |  |  | 
N#Cc1ccc(C(c2ccc(C#N)cc2)n2cncn2)cc1 | inactive | 5.9 µM (active) | 9.35 µM (active) | 5.9 µM (active) | 1.61 (inactive) | 1.56 | 1.79 | 0.0131% (inactive) | 3.12% (inactive) |  |  |  |  |  | 
COc1cc2c(cc1OC)CN(CCc1ccc(NC(=O)c3cccc4c(=O)c5cccc(OC)c5[nH]c34)cc1)CC2 | 20.9 µM (active) | inactive | inactive | inactive | 1.13 (inactive) | 0.952 | 0.963 |  |  | inactive |  |  |  |  | 
CCC(C)n1ncn(-c2ccc(N3CCN(c4ccc(OC[C@H]5CO[C@](Cn6cncn6)(c6ccc(Cl)cc6Cl)O5)cc4)CC3)cc2)c1=O (some centres undefined) | inactive | 3.32 µM (active) | 4.69 µM (active) |  |  |  |  |  |  | 1.32 µM (active) |  |  |  |  | 
COc1ccccc1[C@H](c1cccc2ccccc12)[C@@](C)(C#N)C(=O)N1CCC(c2cccc(C(F)(F)F)c2)CC1 | 5.9 µM (active) |  | 8.33 µM (active) | 4.18 µM (active) | 1.34 (inactive) | 1.15 | 1.29 |  |  | 1.05 µM (active) | 5.9 µM (active) |  |  |  | 
CCCCCCCc1ccc(CCc2cccc(O)c2C(=O)O)cc1 | 20.9 µM (active) | 16.6 µM (active) | inactive | inactive | 1.13 (inactive) | 0.41 | 0.518 |  |  | inactive |  |  |  |  | 
O=C(Nc1cccnc1)N1CCC(Cc2cccc(Oc3ccc(C(F)(F)F)cn3)c2)CC1 | 16.6 µM (active) |  | inactive | 8.33 µM (active) | -0.589 (inactive) | -1.46 | -1.18 |  |  |  | 14.8 µM (active) |  |  |  | 
COCCNCCCn1c(C(=O)CF)c(-c2ccc(C)cc2)c2c(N)ncnc21 | 14.8 µM (active) |  | inactive |  | 0.937 (inactive) | 1.02 | 1.22 |  |  |  | 10.5 µM (active) |  |  |  | 
O=C(Nc1nc2ccccc2n1CCN1CCOCC1)c1cccc([N+](=O)[O-])c1 | 1.05 µM (active) |  | inactive | inactive | 1.54 (inactive) | 1.06 | 1.04 |  |  | inactive | 1.87 µM (active) |  |  |  | 
CC1(C)Cc2c(-c3ccccc3)c(-c3ccc(Cl)cc3)c(CC(=O)O)n2C1 | 20.9 µM (active) |  | 23.5 µM (active) | 16.6 µM (active) | 0.0211 (inactive) | 0.818 | 0.66 |  |  | 18.7 µM (active) | 20.9 µM (active) |  |  |  | 
O=C1CCC(N2C(=O)c3ccccc3C2=O)C(=O)N1 (centres undefined) | inactive |  | inactive | inactive | 0.908 (inactive) | 0.614 | 0.388 |  |  |  | inactive | 0.392 | -0.79 | 0.456 | 3.13% (inactive)
